# Sampled rows, rich in hits. Any-hit rate of the full collection: about 2.6%.
# ABHD5 PLIN5 PPI – ABHD5-PLIN5 interaction inhibitors, primary screen, cell lysate, split luciferase complementation, luminescence | Perilipin-5 (Homo sapiens) + 1-acylglycerol-3-phosphate O-acyltransferase ABHD5 (Homo … | Split G. princeps luciferase complementation, 4 h | inhibition, % at 4 µM | 360,000 compounds, 0.78% hits;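 active means inhibition above the mean inhibition across every tested compound plus 3 SD, cut at about 22% in these data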
# PfM18AAP inh – PfM18AAP inhibitors, malaria aminopeptidase, primary screen, biochemical, QFRET, recombinant enzyme | AID 1822, 2009 | H-Glu-NHMec fluorogenic cleavage | inhibition, % at 7.35 µM | 290,000 compounds, 1.2% hits;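 active means inhibition above the campaign mean inhibition over all tested compounds plus 3 SD, cut at about 28% in these data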
# Rce1 inhib – yeast Rce1p protease inhibitors, primary screen, biochemical, fluorescence, cell-free homogeneous; CAAX prenyl protease 2 (Saccharomyces cerevisiae (strain ATCC 204508 / S288c)), Q03530; yeast membranes, quenched prenylated peptide cleavage fluorescence; calls only; 290,000 compounds, 0.27% hits;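 active means fall in fluorescence gain of 50% or more versus controls, with final raw signal at or below 3038400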
# Granule exo inh – LAMP-1 surface exposure blockers, TALL-104 cells – cell-based, flow cytometry, MLPCN library, primary screen; 360,000 compounds, 0.66% hits; inhibition, % at 10 µM; TALL-104 LAMP-1 surface exposure; cells stimulated with thapsigargin and PMA;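 active means inhibition above about 55%, limit read from the data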
# Platelet DG rel – inhibitors of platelet dense granule secretion, primary screen, cell-based, MLPCN, human platelets. AID 1663, 2009. inhibition, %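 (compounds screened at 7.5 µM in platelet-rich plasma)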. human platelet-rich plasma, SFLLRN dense granule ATP release, luminescence. 300,000 compounds, 0.22% hits;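 active means mean replicate score, as percent of positive control, at or above 50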
# Hits are given with their value; – = inactive; · = no result shown; + = active, no number; ! = a repeat was not active.
SMILES,ABHD5 PLIN5 PPI,PfM18AAP inh,Rce1 inhib,Granule exo inh,Platelet DG rel
Cc1cccc(N(C)S(=O)(=O)c2c[nH]c3ccc([N+](=O)[O-])cc23)c1,–,–,–,84,–
COc1ccc(C(=O)Nc2ccc(-c3n[nH]c(=S)o3)cc2)cc1,–,–,–,–,–
CCN(c1ccccc1)S(=O)(=O)c1cc(NC(=O)COC(=O)C2CC2)ccc1Cl,–,–,–,–,–
COc1ccc(-c2oc3ccc(N4CCOCC4)cc3c2/C=C/c2ccc(OC)c(OC)c2)cc1,–,–,+,–,–
O=Cc1cc2ccccc2nc1SCCCF,–,–,–,59,–
CC(=O)Nc1cccc(NC(=O)Nc2cccc(Cl)c2C)c1,–,–,–,–,–
NC(=S)NNc1ccc(Cl)c(Cl)c1,–,–,–,68.4,–
Cc1cc2c(cc1C)/C(=N/NC(=O)c1ccccn1)CCC2,–,–,–,–,–
Cc1ccc(NNC(=O)Nc2ccc(Cl)cc2)nn1,–,31.5,–,–,–
O=c1[nH]c(CSc2ncccn2)nc2c1cnn2-c1ccccc1,–,–,–,–,–
Nc1nnnn1/N=C/c1ccccc1OCc1ccc(Cl)cc1Cl,–,–,+,–,–
CN1CCN(c2nc(-c3ccncc3)nc3ccccc23)CC1,–,–,–,–,–
COc1ccc(/C=N/Nc2ccc(C(=O)O)cc2)cc1Br,–,–,–,–,68
CCOC(=O)c1c(NC(=O)C2CCCO2)sc(C)c1C (configuration not stated),–,–,–,–,–
O=C(NCCCN1CCCC1=O)Nc1ccc([N+](=O)[O-])cc1,–,–,–,–,–
Cc1ccc(S(=O)(=O)Cc2cn3cccnc3n2)cc1,–,–,+,–,–
CCn1c2ccccc2c2cc(NC(=O)CSc3nnc(-c4cccc(Cl)c4)o3)ccc21,–,–,–,–,61.1
CCc1nc(Nc2ccc(N3CCN(C(C)=O)CC3)cc2)c2oc3ccccc3c2n1,–,–,+,–,–
CCOC(=O)C1=C(CSc2nc(-c3ccccc3)ccc2C#N)OC(N)=C(C#N)C1c1ccc(OC)cc1 (configuration not stated),–,–,–,75,–
COC(=O)c1cc(-c2ccc(OC)c(OC)c2)on1,–,–,–,–,–
O=c1cc(CO)oc(CN2CCN(c3cccc(C(F)(F)F)c3)CC2)c1O,–,29,–,–,–
O=C(Nc1nccs1)C(Br)C(Br)c1ccccc1 (configuration not stated),–,30.6,–,–,–
CC1(C)OC2C(O1)[C@@H](CO)O[C@H]2n1cnc2c(N)ncnc21 (some centres not stated),–,–,–,–,–
COc1cc2sc3cc(NCC[C@@H]4CCCN4C)ccc3c(=O)c2cc1OC,–,·,·,–,·
CN(CC(=O)NCCCc1ccccc1)Cc1ccc(Br)cc1,–,–,–,–,–
SMILES,ABHD5 PLIN5 PPI,PfM18AAP inh,Rce1 inhib,Granule exo inh,Platelet DG rel
Cc1ccc2[nH]nc(C(=O)N3CCCC(C(=O)c4ccc(Cl)cc4)C3)c2c1 (configuration not stated),–,–,–,–,–
CC(C)(C)c1ccc(S(=O)(=O)N2CCC(N3CCCCC3)CC2)cc1,–,–,–,–,–
CCOC(=O)C1(CCOc2ccccc2)CCN(Cc2cnc(SC)nc2)CC1,–,–,–,–,–
COc1ccc(C(=O)N=c2nc3ccccn3s2)cc1,–,–,–,–,50
Cc1ccccc1N=C(NO)c1nonc1N,–,28.9,–,–,–
CC(=O)Nc1cccc(NC(=S)Nc2cccc(Cl)c2C)c1,–,31,–,–,–
Cc1ccc(NC(=O)COc2ncnc3sccc23)cc1S(=O)(=O)N(C)C,–,–,–,–,–
CN(C)C/C=C/C(=O)Nc1cccc(-c2c[nH]c3ncnc(Oc4ccc(NC(=O)CC(=O)Nc5ccc(F)cc5)cc4F)c23)c1,24,·,·,–,·
